Experimental data: ChEMBL document CHEMBL1961873, “Compounds: GSK PKIS; Assays: Nanosyn kinase panel” (2012)

Columns and labels:
[1] = target: Platelet-derived growth factor receptor beta (Homo sapiens) (UniProt P09619); conditions: at 1 µM;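 also: each value is a mean percent inhibition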
[2] = target: Tyrosine-protein kinase FRK (Homo sapiens) (UniProt P42685); conditions: at 0.1 µM
[3] = target: Tyrosine-protein kinase FRK (Homo sapiens) (UniProt P42685); conditions: at 1 µM
[4] = target: Protein-tyrosine kinase 2-beta (Homo sapiens) (UniProt Q14289); conditions: at 0.1 µM
[5] = target: Protein-tyrosine kinase 2-beta (Homo sapiens) (UniProt Q14289); conditions: at 1 µM
[6] = target: Proto-oncogene tyrosine-protein kinase receptor Ret (Homo sapiens) (UniProt P07949); conditions: at 0.1 µM
[7] = target: Proto-oncogene tyrosine-protein kinase receptor Ret (Homo sapiens) (UniProt P07949); conditions: at 1 µM
[8] = tested on: Proto-oncogene tyrosine-protein kinase receptor Ret (Homo sapiens), P07949 [V804L]; conditions: at 0.1 µM
Chain of Proto-oncogene tyrosine-protein kinase receptor Ret (Homo sapiens), P07949 [V804L] (P07949 whole entry V804L): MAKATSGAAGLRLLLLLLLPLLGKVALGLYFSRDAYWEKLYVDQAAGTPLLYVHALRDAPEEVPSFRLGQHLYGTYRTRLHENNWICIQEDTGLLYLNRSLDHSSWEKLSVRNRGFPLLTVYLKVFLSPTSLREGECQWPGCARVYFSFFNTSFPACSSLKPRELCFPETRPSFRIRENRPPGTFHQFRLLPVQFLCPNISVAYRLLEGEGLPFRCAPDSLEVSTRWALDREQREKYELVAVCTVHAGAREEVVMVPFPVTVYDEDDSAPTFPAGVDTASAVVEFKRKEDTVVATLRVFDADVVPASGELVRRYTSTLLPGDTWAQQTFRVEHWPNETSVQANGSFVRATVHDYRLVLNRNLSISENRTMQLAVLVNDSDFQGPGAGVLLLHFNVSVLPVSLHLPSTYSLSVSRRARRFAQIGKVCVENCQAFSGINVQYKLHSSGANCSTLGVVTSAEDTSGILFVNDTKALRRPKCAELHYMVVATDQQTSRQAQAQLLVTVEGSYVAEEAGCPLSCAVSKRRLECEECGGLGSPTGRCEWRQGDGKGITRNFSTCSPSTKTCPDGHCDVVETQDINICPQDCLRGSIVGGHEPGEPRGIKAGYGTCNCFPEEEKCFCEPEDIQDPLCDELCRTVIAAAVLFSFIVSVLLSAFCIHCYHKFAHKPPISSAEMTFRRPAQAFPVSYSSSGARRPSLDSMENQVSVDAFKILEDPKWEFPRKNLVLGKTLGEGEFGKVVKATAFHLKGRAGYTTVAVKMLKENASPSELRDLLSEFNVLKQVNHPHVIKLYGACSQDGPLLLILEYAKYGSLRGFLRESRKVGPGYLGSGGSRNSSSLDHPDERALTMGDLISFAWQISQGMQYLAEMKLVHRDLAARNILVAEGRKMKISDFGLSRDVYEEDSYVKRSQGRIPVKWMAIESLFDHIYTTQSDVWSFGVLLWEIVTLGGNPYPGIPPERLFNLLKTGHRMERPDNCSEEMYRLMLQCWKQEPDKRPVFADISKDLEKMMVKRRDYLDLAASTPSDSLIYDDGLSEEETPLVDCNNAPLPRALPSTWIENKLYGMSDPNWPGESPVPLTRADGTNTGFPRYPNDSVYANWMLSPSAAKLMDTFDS

[9] = tested on: Proto-oncogene tyrosine-protein kinase receptor Ret (Homo sapiens), P07949 [V804L]; conditions: at 1 µM
[10] = tested on: Proto-oncogene tyrosine-protein kinase receptor Ret (Homo sapiens), P07949 [Y791F]; conditions: at 0.1 µM
Chain of Proto-oncogene tyrosine-protein kinase receptor Ret (Homo sapiens), P07949 [Y791F] (P07949 whole entry Y791F): as the sequence (P07949 whole entry V804L) above, with Y791F, L804V counted along it

[11] = tested on: Proto-oncogene tyrosine-protein kinase receptor Ret (Homo sapiens), P07949 [Y791F]; conditions: at 1 µM
[12] = target: Macrophage-stimulating protein receptor (Homo sapiens) (UniProt Q04912); conditions: at 0.1 µM
[13] = target: Macrophage-stimulating protein receptor (Homo sapiens) (UniProt Q04912); conditions: at 1 µM
[14] = target: Proto-oncogene tyrosine-protein kinase ROS (Homo sapiens) (UniProt P08922); conditions: at 0.1 µM
Chain of Proto-oncogene tyrosine-protein kinase ROS (Homo sapiens) (P08922 whole entry): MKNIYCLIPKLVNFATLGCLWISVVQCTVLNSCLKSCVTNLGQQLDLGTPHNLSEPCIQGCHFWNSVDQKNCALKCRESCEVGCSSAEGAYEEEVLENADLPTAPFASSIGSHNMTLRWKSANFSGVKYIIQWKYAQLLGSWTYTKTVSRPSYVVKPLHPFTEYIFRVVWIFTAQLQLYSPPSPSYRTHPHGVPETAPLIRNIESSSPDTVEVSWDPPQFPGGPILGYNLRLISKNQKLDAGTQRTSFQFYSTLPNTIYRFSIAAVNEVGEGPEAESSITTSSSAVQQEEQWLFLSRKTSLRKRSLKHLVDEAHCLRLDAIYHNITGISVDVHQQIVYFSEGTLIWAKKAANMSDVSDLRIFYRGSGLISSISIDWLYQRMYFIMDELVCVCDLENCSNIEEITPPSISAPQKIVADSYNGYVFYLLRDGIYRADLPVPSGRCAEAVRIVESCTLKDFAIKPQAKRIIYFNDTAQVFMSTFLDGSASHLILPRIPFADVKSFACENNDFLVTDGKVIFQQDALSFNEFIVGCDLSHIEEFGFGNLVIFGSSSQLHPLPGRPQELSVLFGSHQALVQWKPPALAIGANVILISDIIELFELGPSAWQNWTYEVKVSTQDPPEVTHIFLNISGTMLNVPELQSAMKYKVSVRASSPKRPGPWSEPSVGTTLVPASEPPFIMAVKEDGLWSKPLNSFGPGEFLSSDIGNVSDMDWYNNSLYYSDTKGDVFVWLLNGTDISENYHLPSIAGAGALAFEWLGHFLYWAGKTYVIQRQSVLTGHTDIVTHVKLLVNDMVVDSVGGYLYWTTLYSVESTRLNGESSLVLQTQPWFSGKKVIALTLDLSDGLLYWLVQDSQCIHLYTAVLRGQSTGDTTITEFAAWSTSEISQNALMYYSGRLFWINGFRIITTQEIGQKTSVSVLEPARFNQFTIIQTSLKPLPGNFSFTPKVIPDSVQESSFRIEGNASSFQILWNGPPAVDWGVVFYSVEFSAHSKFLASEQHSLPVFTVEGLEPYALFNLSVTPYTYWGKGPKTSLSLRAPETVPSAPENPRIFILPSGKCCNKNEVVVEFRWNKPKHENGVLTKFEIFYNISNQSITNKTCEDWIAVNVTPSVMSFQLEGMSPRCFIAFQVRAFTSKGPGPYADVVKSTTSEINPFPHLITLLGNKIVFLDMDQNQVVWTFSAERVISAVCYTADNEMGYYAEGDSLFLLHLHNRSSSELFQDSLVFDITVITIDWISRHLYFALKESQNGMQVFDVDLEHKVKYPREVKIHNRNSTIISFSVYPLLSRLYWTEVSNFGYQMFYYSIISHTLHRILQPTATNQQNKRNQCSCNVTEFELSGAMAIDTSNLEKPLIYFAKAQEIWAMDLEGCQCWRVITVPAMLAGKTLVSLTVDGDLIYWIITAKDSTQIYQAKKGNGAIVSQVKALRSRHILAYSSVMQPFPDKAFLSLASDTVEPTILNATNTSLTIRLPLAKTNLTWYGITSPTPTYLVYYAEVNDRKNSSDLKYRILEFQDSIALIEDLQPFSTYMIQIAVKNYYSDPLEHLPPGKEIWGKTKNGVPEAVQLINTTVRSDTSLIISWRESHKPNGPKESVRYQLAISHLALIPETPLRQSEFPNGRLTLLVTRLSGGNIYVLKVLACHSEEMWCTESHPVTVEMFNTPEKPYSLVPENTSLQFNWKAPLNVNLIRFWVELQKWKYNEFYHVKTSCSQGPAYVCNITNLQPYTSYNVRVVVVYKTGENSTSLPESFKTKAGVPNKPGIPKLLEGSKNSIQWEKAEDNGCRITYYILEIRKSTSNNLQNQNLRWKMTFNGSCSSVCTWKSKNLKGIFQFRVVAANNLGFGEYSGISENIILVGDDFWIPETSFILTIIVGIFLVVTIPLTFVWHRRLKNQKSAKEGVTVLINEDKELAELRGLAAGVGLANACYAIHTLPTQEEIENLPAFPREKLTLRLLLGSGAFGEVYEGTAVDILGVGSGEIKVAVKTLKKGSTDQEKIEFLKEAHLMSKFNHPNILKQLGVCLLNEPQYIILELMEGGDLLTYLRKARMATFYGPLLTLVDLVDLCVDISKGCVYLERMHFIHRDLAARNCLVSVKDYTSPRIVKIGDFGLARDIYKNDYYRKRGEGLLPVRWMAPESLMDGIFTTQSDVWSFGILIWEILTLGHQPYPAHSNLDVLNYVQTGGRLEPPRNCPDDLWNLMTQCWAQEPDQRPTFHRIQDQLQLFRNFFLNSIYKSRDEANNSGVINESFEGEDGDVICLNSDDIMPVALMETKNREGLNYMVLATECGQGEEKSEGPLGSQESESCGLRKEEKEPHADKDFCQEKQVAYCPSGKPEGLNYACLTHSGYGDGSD

[15] = target: Proto-oncogene tyrosine-protein kinase ROS (Homo sapiens) (UniProt P08922); conditions: at 1 µM
[16] = target: Proto-oncogene tyrosine-protein kinase Src (Homo sapiens) (UniProt P12931); conditions: at 0.1 µM
Chain of Proto-oncogene tyrosine-protein kinase Src (Homo sapiens) (P12931 2-536 limits assumed): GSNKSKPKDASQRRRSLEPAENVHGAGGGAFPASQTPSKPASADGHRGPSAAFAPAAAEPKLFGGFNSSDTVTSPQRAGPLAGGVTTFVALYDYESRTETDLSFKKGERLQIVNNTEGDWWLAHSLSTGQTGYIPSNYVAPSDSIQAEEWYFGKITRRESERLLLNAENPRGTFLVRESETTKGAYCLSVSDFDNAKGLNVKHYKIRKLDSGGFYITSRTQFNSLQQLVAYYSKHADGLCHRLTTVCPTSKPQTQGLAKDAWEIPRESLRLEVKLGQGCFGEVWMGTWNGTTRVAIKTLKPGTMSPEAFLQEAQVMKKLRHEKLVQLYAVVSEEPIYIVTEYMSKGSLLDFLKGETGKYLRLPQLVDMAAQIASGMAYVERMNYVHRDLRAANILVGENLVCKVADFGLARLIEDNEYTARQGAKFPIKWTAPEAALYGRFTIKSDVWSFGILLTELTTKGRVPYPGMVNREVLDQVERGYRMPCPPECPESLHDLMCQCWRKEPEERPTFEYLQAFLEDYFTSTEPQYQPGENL

[17] = target: Proto-oncogene tyrosine-protein kinase Src (Homo sapiens) (UniProt P12931); conditions: at 1 µM
[18] = target: Tyrosine-protein kinase Srms (Homo sapiens) (UniProt Q9H3Y6); conditions: at 0.1 µM
[19] = target: Tyrosine-protein kinase Srms (Homo sapiens) (UniProt Q9H3Y6); conditions: at 1 µM
[20] = target: Tyrosine-protein kinase SYK (Homo sapiens) (UniProt P43405); conditions: at 0.1 µM;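 also: reported percentages are mean inhibition values for SYK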

Chain of Platelet-derived growth factor receptor beta (Homo sapiens) (P09619 whole entry): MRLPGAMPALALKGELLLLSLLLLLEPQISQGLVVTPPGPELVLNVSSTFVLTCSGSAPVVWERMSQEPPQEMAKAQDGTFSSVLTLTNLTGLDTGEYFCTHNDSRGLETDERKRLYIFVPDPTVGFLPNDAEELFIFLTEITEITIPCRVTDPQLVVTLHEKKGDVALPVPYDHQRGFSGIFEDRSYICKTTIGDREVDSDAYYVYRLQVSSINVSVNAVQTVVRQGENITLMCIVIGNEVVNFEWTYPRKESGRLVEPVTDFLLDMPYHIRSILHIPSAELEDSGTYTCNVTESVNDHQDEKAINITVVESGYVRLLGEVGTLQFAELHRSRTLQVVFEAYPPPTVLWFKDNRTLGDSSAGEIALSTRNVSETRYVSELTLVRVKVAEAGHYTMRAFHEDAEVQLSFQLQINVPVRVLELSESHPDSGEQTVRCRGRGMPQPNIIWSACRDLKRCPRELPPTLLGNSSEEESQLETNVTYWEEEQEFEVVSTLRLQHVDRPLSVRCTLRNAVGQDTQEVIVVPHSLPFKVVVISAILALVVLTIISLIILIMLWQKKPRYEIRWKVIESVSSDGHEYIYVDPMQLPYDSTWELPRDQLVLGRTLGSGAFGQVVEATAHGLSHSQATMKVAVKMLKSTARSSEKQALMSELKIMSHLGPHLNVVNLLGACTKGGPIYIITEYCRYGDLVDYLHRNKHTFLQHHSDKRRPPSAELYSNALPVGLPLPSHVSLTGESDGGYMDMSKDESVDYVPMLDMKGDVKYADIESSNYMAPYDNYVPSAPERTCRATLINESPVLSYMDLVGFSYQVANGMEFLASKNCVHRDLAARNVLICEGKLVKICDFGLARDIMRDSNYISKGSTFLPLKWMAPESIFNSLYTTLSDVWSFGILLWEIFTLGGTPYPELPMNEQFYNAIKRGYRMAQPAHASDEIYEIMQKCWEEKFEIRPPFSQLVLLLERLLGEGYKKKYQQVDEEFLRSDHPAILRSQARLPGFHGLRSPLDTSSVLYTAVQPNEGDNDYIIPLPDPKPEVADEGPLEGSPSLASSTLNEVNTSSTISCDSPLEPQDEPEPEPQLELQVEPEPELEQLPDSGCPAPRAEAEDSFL

Row | Compound | inhibition [1] | inhibition [2] | inhibition [3] | inhibition [4] | inhibition [5] | inhibition [6] | inhibition [7] | inhibition [8] | inhibition [9] | inhibition [10] | inhibition [11] | inhibition [12] | inhibition [13] | inhibition [14] | inhibition [15] | inhibition [16] | inhibition [17] | inhibition [18] | inhibition [19] | inhibition [20]
1 | CN(C)CCOc1ccc(-c2cc(-c3ccc4c(c3)CCC4=NO)c(-c3ccncc3)o2)cc1 | 9.14% | -1.02% | 0.49% | -7.75% | 0.57% | 3.54% | 1.85% | 0.61% | 1.37% | -1.98% | 9.08% | -0.03% | 22.4% | -1.28% | 0.64% | 1.1% | 2.61% | 3% | 3.76% | 0.85%
2 | COc1cc(Nc2ncc3c(C)nc(-c4cccc(C(F)(F)F)c4)n3n2)cc(OC)c1OC | 38% | 1.36% | 0.31% | 11.8% | 39.6% | 7.14% | 39.1% | 16.7% | 57.4% | 8.01% | 31.8% | -0.28% | 6.04% | 6.64% | 10.5% | 22.6% | 74.4% | 1.58% | 0.29% | -1.19%
3 | COc1cccc(/C=N/Nc2ncnc3c2cnn3-c2cccc(OC)c2)c1 | 11% | 2.06% | 3.36% | 1% | 10.2% | 0.27% | 6.95% | 0.36% | 1.63% | 3.95% | 6.96% | 0.75% | 4.77% | 5.15% | 8.27% | 7.02% | 17.5% | -1.15% | -3.63% | 2.69%
4 | CN(C)c1ccc2c(c1)/C(=C/Nc1ccc(S(N)(=O)=O)cc1)C(=O)N2 | 71.3% | 1.57% | 2.09% | 8.05% | 31.7% | 20.2% | 51.5% | 12.5% | 51.1% | 11.2% | 47% | -0.09% | 7.23% | 4.66% | 8.86% | -4.52% | 27.4% | 1.2% | 3.48% | 
5 | NC(=O)c1cc(-c2ccncc2)cc(-c2ccccc2)c1N | 26% | 3.05% | 7.89% | 10.8% | 13.4% | 6.99% | 27% | 2.8% | 6.36% | 6.34% | 42.3% | 4.63% | 2.14% | 5.79% | 14.7% | 10.4% | 59.8% | 0.18% | 5.81% | -0.73%
6 | CCN(CC)Cc1ccc(Nc2nccc(-c3cnn4ncccc34)n2)cc1 | 71.8% | 2.63% | 3.76% | 24.8% | 81.3% | 4.61% | 12.8% | 2.46% | 16.3% | 5.39% | 18.2% | 4.89% | 22.4% | 34.5% | 70.5% | 10.3% | 38.2% | -1.32% | 0.74% | 1.59%
7 | COc1ccc2cc(-c3c(-c4ccncc4)nc(-c4ccc([S+](C)[O-])cc4C)n3C)ccc2c1 (stereo not drawn) | 5.35% | -0.28% | -0.05% | -4.54% | -2.74% | 2.66% | 22.2% | 1.07% | 2.78% | 2% | 28.3% | 3.56% | 4.22% | 2.09% | 6.31% | 2.64% | 3.54% | 1.97% | 6.78% | -0.12%
8 | Cc1ccc(C(=O)NC2CCC2)cc1-c1ccc(C(=O)NCC2CC2)cc1 | 4.37% | 1.45% | 0.56% | 4.2% | 4.27% | 7.54% | 8.34% | 4.17% | -0.01% | 2.44% | 2.67% | 5.75% | 4.87% | 3.25% | 2.72% | 1.78% | 4.45% | -2.12% | -0.59% | -0.95%
9 | CS(=O)(=O)CCNCc1ccc(-c2ccc3ncnc(Nc4ccc(OCc5ccccc5)c(Br)c4)c3c2)o1 | 7.34% | 2.64% | 3.25% | 3.86% | 10.1% | 7.14% | 4.94% | 2.03% | 4.43% | 9.28% | 15.1% | 4.89% | 6.32% | 4.46% | 10.1% | 6.71% | 6.55% | -0.64% | 2.32% | -1.09%
10 | COc1cc(Nc2ncc(-c3ccccc3)o2)cc(OC)c1OC | 74.2% | 0.5% | 4.26% | -6.53% | 5.39% | 2.33% | 15.5% | 1% | 16.2% | 0.66% | 16.2% | -0.55% | 3.47% | 2.53% | 15.8% | 19.7% | 72.4% | -1.26% | 3.83% | -0.67%
11 | c1ccc(Oc2ccc(Nc3ncc(-c4ccccc4)o3)cc2)cc1 | 10.3% | -0.25% | 1.21% | 6.6% | 8.05% | 5.96% | 3.49% | 4.18% | 6.54% | 5.06% | 6.74% | 4.82% | 2.2% | 4.48% | 5.71% | -4.51% | 3.93% | 0.57% | 1.29% | -7.24%
12 | COc1ccc2cc(-c3c(-c4ccncc4)nc(-c4ccc(S(C)(=O)=O)cc4C)n3C)ccc2c1 | 13.2% | 3.55% | 2.3% | 12.8% | 12.4% | 4.93% | 22.2% | 2.68% | 4.41% | 3.67% | 26.6% | 0.23% | -0.19% | 6.07% | 8.9% | 3.38% | 11.2% | 1.11% | 5.61% | 0.01%
13 | Cc1ccc(C(=O)NC(C)C)cc1-c1ccc(C(=O)NCC2CC2)cc1 | 2.4% | 0.01% | -0.89% | -7.76% |  | 2.09% | 0.64% | -0.26% | -0.17% | -0.71% | -0.37% | -4.49% | 0.06% | -1.39% | 0.55% | -4.72% | -6.71% | -2.42% | 2.24% | -0.72%
